Data taken from PubChem BioAssay (NCATS).
Inconclusive results are not listed. Active and inactive are the calls of the source. Unless noted, the call rests on the fitted dose curve; in most records, active means well fitted curve in the direction sought with a large enough effect; inconclusive means small, poorly fitted or top-dose-only effect, or another doubt; inactive means no such curve, though single readings can be large; an effect the other way counts as inactive or inconclusive. Where a SMILES comes first, the peptide text is derived from it.

How the values were obtained:
[1] = AP1 Signaling Pathway (AID 357; active means well fitted curve in either direction with a large enough effect, not every such curve was filed as active; further: on the % scale 0 is the no-effect control and ±100 the full control effect)
Method in brief: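 ME-180 cells with beta-lactamase reporter under AP-1 response element, stimulated with EC50 EGF; compounds tested in titration series, 5 h at 37 °C. CCF4 substrate added 2.5 h at room temperature; 460/530 nm emission ratio gave %activity and AC50.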

[2] = biological target: Cytochrome P450 1A2 (Homo sapiens) (UniProt P05177); assay: p450-cyp1a2 (AID 410; calls by dose curve;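 further: -100% = full effect of reference inhibitor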)
Cytochrome P450 1A2 (Homo sapiens), sequence (P05177 whole entry, looked up): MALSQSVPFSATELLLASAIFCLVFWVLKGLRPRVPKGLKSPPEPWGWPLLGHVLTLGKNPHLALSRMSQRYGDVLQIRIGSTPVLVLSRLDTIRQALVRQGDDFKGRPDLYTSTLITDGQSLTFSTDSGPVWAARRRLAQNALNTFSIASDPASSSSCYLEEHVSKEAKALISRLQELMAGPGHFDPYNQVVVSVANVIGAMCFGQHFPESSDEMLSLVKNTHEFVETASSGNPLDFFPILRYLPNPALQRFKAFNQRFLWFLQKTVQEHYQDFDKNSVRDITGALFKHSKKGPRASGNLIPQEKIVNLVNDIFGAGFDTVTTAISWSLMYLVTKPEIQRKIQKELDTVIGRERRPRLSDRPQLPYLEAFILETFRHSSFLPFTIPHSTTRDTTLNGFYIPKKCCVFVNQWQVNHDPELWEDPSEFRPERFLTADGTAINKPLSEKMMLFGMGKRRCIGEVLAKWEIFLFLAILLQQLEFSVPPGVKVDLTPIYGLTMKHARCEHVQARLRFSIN
Method in brief: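 Read-out is luminescence from luciferin produced by CYP1A2 demethylation of Luciferin-ME (100uM, at Km). Detection reagent stopped the 60 min NADPH-dependent reaction; signals were normalized to 57 uM furafylline.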

[3] = Stat Signaling Pathway (AID 446; active means well fitted curve in either direction with a large enough effect, not every such curve was filed as active;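 further: ME-180 cervical cancer cells given 40 pM IL-6 alongside compound; SIE-controlled beta-lactamase reporter measured as 460/530 nm FRET emission ratio; on the % scale 0 is the no-effect control and ±100 the full control effect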)
Method in brief: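 Emission at 460 and 530 nm (excitation 405 nm) reports SIE-controlled beta-lactamase in ME-180 cells. Cells received compound with 40 pM IL-6 for 5 hrs at 37 C; data scaled between 300 pM IL-6 and 125 nM JAK-inhibitor controls.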

[4] = biological target: Glucocorticoid receptor (Homo sapiens) (UniProt P04150); assay: GR-EFC Redistribution (AID 451; calls by dose curve; further: potency means the concentration at half of the fitted maximal effect); conditions: CHO-K1 GR-EFC translocation, beta-gal luminescence, 2 h
Glucocorticoid receptor (Homo sapiens), sequence (P04150 whole entry, looked up, the tested form may be a part): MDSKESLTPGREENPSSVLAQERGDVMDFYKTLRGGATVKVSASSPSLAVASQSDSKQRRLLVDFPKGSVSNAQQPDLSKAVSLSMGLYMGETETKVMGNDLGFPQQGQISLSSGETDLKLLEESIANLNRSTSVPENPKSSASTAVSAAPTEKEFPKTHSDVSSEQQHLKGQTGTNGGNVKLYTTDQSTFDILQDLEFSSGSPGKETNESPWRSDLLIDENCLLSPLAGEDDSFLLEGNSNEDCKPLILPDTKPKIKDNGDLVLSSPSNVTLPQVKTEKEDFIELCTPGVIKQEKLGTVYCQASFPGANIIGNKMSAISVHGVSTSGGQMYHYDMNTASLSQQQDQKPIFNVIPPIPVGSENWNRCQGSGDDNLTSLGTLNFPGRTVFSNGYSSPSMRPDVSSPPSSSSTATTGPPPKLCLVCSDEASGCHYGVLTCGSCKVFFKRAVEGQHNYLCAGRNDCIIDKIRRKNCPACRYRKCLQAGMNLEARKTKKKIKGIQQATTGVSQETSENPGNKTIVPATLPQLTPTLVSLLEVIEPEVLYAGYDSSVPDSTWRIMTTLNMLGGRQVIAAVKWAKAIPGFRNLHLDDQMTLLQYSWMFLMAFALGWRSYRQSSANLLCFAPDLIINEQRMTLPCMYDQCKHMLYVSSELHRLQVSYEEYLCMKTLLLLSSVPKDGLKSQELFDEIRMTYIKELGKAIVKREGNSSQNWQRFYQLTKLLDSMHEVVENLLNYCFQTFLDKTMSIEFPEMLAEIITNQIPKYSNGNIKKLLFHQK
Method in brief: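 Translocation of GR-ED fusion to nuclear EA restores b-gal, read by luminescence after 1 h room-temperature detection. Engineered CHO-K1 biosensor cells, 1,000/well, exposed 2 h at 37 C to titrations up to 46 uM final.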

[5] = biological target: Mitogen-activated protein kinase 10 (Mus musculus) (UniProt Q61831); assay: JNK3 AlphaScreen Assay (AID 530; active means well fitted curve in either direction with a large enough effect, not every such curve was filed as active;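 further: kinase came from lysate of stimulated human HepG2 cells; signal reports phosphorylation of biotinylated GST-cJun 1-79 at Ser73 with 10 µM ATP; on the % scale 0 is the no-effect control and ±100 the full control effect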)
Method in brief: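 Kinase buffer: 20 mM Tris-HCl pH 7.6, 10 mM MgCl2, 1 mM DTT, 0.1 mM Na3VO4, 0.01% Tween-20; ATP 10 uM. Substrate biotin-GST-cJun(1-79), enzyme from activated HepG2 lysates. Detection by Ser73 phospho-antibody AlphaScreen.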

[6] = biological target: 3',5'-cyclic-AMP phosphodiesterase 4B (Homo sapiens) (UniProt Q07343); assay: qHTS Assay for Inhibitors of PDE-IV (AID 607; active means well fitted activation curve with a large enough effect in the main read-out, with a control signal flat, not every such curve was filed as active; further: % of control where 0% means no effect)
3',5'-cyclic-AMP phosphodiesterase 4B (Homo sapiens), sequence (Q07343 whole entry, looked up): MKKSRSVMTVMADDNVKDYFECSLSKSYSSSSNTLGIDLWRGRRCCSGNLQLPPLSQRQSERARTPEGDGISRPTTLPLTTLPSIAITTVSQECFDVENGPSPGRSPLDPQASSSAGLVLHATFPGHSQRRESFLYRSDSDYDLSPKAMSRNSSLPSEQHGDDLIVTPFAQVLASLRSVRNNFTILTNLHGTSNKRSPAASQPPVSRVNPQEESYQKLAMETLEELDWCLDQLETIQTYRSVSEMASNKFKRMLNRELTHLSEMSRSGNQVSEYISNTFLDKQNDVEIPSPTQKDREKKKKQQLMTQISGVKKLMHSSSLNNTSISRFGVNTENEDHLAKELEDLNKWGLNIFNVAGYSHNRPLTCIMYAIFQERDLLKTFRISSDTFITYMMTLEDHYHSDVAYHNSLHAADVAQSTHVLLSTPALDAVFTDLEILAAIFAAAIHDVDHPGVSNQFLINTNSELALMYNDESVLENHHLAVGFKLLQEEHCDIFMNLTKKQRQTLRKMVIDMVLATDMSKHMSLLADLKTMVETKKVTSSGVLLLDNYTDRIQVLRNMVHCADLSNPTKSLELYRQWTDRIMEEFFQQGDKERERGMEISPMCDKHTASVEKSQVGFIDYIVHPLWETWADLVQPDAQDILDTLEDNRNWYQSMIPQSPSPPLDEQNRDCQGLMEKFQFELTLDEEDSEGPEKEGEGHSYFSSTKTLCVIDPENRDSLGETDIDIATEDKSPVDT
Method in brief: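 The readout is membrane depolarisation from a cAMP-sensing CNG channel, detected with a potential dye at ex 535/em 590. Cells were HEK293-derived (endogenous PDE-IV) at 1000 cells/well, titrated up to 22.9 uM final.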

[7] = biological target: Guanine nucleotide-binding protein G(i) subunit alpha-1 (Homo sapiens) (UniProt P63096); assay: qHTS Assay for Inhibitors of RGS12 GoLoco Motif Activity (Green Fluorophore) (AID 879);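 further: 0% = labeled peptide with Gαi1 and full inhibition = labeled peptide alone without protein; negative values mean loss of peptide binding seen as reduced polarization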
Guanine nucleotide-binding protein G(i) subunit alpha-1 (Homo sapiens), sequence (P63096 whole entry, looked up): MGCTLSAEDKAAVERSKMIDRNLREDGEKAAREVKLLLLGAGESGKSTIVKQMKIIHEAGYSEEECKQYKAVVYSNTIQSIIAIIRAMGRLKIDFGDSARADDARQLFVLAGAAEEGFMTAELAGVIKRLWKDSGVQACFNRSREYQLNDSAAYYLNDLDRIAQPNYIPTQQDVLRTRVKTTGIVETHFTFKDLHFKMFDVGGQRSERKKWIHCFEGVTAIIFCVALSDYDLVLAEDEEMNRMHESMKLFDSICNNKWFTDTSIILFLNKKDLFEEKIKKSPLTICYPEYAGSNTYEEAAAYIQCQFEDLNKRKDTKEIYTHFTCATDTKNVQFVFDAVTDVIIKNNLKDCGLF
Method in brief: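 A drop in FITC polarization marked displacement of the FITC-tagged RGS12 GoLoco peptide (10 nM) from Gαi1 (50 nM). Compounds were incubated 10 min at room temperature in Tris pH 7.5 buffer containing 150 mM NaCl, 0.1 mM GDP and 0.05% NP40; unlabeled peptide titration served as control.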

[8] = biological target: Muscarinic acetylcholine receptor M1 (Rattus norvegicus) (UniProt P08482); assay: qHTS Assay for Antagonists of Acetylcholine Muscarinic M1 Receptor: Measurement of IP-One Response (AID 944); further: nearly all actives have a fitted effect of over 75% in size
Muscarinic acetylcholine receptor M1 (Rattus norvegicus), sequence (P08482 whole entry, looked up): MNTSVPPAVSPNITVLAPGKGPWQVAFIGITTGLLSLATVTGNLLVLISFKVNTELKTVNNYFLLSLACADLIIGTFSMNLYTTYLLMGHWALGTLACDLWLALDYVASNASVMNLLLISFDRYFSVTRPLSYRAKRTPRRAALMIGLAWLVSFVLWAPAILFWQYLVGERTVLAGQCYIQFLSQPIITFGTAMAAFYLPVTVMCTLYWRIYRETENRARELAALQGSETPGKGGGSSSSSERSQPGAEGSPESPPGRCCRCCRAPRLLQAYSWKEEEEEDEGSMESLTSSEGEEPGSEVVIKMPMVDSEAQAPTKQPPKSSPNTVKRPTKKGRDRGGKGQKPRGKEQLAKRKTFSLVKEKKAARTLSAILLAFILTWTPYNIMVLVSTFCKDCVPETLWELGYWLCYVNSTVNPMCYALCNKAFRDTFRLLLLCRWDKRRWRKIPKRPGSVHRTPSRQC
Method in brief: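 Antagonism was measured as loss of carbachol-driven (EC80) IP1 accumulation in CHO cells carrying rat M1, using a homogeneous IP-One TR-FRET kit read at 620 and 665 nm.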

[9] = biological target: Pyruvate kinase (Leishmania mexicana) (UniProt Q27686); assay: qHTS Validation Assay for Inhibitors of Leishmania Mexicana Pyruvate Kinase (AID 945);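 further: 0% = DMSO only neutral control wells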
Method in brief: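 qHTS eight-point titrations against 0.2 nM LmPYK (E451W) in imidazole buffer pH 7.2 with 0.5 mM PEP, 0.1 mM ADP; 1 h, room temperature. Readout: PKLight luminescence, normalized to neutral DMSO wells.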

[10] = biological target: Pyruvate kinase PKM (Homo sapiens) (UniProt P14618); assay: qHTS Assay for Activators of Human Muscle Pyruvate Kinase (AID 954; active means well fitted curve in the direction sought with a large enough effect, not every such curve was filed as active;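 further: 0% = uninhibited enzyme and -100% = no enzyme or full thiadiazolimine inhibition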)
Pyruvate kinase PKM (Homo sapiens), sequence (P14618 whole entry, looked up): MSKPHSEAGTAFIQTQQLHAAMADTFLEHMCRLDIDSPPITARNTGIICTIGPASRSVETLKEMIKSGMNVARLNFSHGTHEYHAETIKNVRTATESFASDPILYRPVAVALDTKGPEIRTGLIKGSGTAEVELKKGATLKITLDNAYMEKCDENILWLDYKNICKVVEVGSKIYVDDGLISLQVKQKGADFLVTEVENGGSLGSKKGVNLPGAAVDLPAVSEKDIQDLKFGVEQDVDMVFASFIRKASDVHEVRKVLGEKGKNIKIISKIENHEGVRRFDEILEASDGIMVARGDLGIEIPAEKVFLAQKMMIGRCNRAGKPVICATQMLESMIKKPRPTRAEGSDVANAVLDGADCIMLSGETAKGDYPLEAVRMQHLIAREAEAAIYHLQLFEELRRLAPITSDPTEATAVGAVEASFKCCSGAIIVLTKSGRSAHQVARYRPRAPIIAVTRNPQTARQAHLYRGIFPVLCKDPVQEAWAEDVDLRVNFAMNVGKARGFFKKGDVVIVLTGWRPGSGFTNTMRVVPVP
Method in brief: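 PKM2, human, >95% pure, 0.1 nM; PEP 0.5 mM (Km), ADP 0.1 mM; 50 mM imidazole pH 7.2, 50 mM KCl, 0.01% Tween 20, 0.05% BSA; 1 h RT; luciferase luminescence readout.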

[11] = biological target: alpha-glucosidase (Oryza sativa, rice) (UniProt Q653V4); assay: Counterscreen for Glucocerebrosidase Inhibitors: qHTS Assay for Rice alpha-Glucosidase at pH 5.0 (AID 997);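 further: 0% = full activity with enzyme and -100% = basal without enzyme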
Method in brief: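 Endpoint fluorogenic assay at pH 5.0: compounds (0.7 nM to 77 uM) titrated against 4 nM rice enzyme and 400 uM 4-MU-alpha-glucoside for 20 min at room temperature; NaOH/glycine stop, read ex 365/em 440 nm, Hill-fitted AC50.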

[12] = biological target: Alpha-galactosidase (Coffea arabica) (UniProt Q42656); assay: Counterscreen for Glucocerebrosidase Inhibitors: qHTS Assay for Coffee Bean alpha-Galactosidase at pH 5.9 (AID 998);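 further: plate controls were uninhibited enzyme for no effect and no-enzyme basal signal for full effect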
Alpha-galactosidase (Coffea arabica), sequence (Q42656 whole entry, looked up): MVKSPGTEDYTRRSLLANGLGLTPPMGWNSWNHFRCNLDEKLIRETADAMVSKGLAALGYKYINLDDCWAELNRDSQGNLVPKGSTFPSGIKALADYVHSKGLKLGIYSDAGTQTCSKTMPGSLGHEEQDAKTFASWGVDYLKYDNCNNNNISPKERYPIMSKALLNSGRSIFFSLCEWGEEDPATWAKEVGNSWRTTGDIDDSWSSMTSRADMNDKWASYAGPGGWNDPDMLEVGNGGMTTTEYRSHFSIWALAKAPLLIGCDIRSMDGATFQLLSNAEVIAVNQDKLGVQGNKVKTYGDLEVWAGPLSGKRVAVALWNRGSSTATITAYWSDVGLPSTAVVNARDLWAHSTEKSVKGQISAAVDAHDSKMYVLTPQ
Method in brief: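 Fluorogenic 4-MU substrate hydrolysis, 80 uM substrate and 2 nM coffee bean alpha-galactosidase, pH 5.9 citrate buffer, 20 min at room temperature, then NaOH/glycine stop. Titration 0.7 nM–77 uM, normalized to no-enzyme and enzyme controls, AC50 via Hill equation.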

[13] = qHTS Assay for Lipid Storage Modulators (AID 1519; calls by dose curve); conditions: Drosophila S3 cells, BODIPY lipid droplet/cell ratio, laser cytometry, cells loaded with oleic acid
Method in brief: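 Cells seeded at 5,000 per well were treated with compounds over a concentration series and loaded with oleic acid (400 uM, as added). Lipid droplet fluorescence (488 nm excitation, 500-530 nm channel) was read by laser-scanning cytometry and normalized to 20 uM Triacsin C.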

[14] = biological target: DNA dC->dU-editing enzyme APOBEC-3G (Homo sapiens) (UniProt Q9HC16); assay: qHTS for inhibitors of Vif-A3G interactions: Validation (AID 588379); further: 0% is about no effect
DNA dC->dU-editing enzyme APOBEC-3G (Homo sapiens), sequence (Q9HC16 whole entry, looked up): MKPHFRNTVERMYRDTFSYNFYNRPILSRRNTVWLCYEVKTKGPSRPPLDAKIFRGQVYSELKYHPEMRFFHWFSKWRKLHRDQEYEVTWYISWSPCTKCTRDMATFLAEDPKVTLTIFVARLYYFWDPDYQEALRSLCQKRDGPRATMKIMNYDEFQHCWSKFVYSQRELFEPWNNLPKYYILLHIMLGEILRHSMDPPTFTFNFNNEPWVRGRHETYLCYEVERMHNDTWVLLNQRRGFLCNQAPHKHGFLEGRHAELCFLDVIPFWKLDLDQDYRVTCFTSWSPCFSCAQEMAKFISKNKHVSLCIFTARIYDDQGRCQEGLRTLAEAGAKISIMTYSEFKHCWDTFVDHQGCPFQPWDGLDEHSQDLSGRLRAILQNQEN
Method in brief: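 Yellow fluorescence (Ex 488, Em 500-530) of Vif-coexpressing HeLa A3G-eYFP cells, scanned by Acumen cytometer, reports blocked A3G degradation. Cells plated at 700/well overnight at 37 deg C before compound addition, then a further overnight compound incubation at 37 deg C.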

[15] = tested on: Zika virus NS2B-NS3 protease; assay: Primary screen GU AMC qHTS for Zika virus inhibitors (AID 1347154);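 further: 0% = no-inhibitor control and -100% = no-enzyme control; nearly all actives have a fitted effect of over 70% in size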
Method in brief: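 Fluorogenic AMC-substrate cleavage by noncovalent NS2B-NS3 protease complex (25 nM, pH 8.0 Tris buffer with Tween 20) followed for 15 minutes at room temperature (~20% conversion). Percent inhibition from ex340/em450 signal change, fitted by 4-parameter Hill equation.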

[16] = Primary qHTS for small molecule stabilizers of the endoplasmic reticulum resident proteome: Secreted ER Calcium Modulated Protein (SERCaMP) assay (AID 1508630); further: on the % scale 0 is the no-effect control and ±100 the full control effect
Method in brief: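 The SH-SY5Y reporter protocol was run at 3 concentrations up to 38.3 uM (primary) or 11 concentrations (follow-up): 16 h compound, 100 nM thapsigargin for 4 h, then extracellular luciferase luminescence.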

[17] = biological target: Glucocorticoid receptor (Homo sapiens) (UniProt P04150); assay: GR-GFP Redistribution (AID 450;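 active means compounds whose dose series gives a full or clear partial fitted curve of increased nuclear translocation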; further: potency means the concentration at half of the fitted maximal effect); conditions: U2OS GR-GFP nuclear translocation, laser cytometry, 2 h
[18] = biological target: Alpha-galactosidase (Coffea arabica) (UniProt Q42656); assay: Counterscreen for Glucocerebrosidase Inhibitors: qHTS Assay for Coffee Bean alpha-Galactosidase at pH 4.5 (AID 957);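 further: plate controls were enzyme alone for no effect and no enzyme for full effect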
Method in brief: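 Quantitative HTS of compounds (0.7 nM to 77 uM) against coffee bean alpha-galactosidase at pH 4.5, measuring 4-methylumbelliferone fluorescence released from 80 uM substrate.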

[19] = biological target: Ubiquitin carboxyl-terminal hydrolase 1 (Homo sapiens) (UniProt O94782); assay: Inhibitors of USP1/UAF1: Pilot qHTS (AID 504865);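 further: rhodamine fluorescence freed from ubiquitin-rhodamine substrate followed over time; top concentration of the series differs between compounds; on the % scale 0 is the no-effect control and ±100 the full control effect; nearly all actives have a fitted effect of over 35% in size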
Ubiquitin carboxyl-terminal hydrolase 1 (Homo sapiens), sequence (O94782 whole entry, looked up): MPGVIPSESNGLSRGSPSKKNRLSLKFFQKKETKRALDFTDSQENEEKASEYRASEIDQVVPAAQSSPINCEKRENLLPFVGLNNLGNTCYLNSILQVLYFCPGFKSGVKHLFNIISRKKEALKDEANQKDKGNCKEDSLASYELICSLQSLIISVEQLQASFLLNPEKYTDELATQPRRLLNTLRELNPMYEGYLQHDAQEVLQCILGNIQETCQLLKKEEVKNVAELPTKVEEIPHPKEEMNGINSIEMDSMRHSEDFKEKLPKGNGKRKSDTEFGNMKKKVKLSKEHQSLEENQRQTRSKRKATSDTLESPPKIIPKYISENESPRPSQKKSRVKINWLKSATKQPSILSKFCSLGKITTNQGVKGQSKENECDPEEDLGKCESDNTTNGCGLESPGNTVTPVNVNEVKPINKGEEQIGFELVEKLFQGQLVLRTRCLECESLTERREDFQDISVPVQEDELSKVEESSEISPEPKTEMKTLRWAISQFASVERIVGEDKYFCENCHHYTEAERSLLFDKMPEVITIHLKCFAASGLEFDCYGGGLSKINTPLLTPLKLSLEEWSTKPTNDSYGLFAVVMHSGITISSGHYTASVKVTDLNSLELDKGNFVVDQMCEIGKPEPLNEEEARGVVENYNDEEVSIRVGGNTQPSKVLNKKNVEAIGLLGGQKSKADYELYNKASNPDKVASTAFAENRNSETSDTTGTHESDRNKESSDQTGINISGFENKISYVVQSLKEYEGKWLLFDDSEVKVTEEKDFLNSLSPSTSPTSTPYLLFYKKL
Method in brief: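 In 50mM HEPES pH 7.8 containing 0.5mM EDTA, 1mM TCEP, 0.1 mg/ml BSA and 0.01% Tween-20, 1nM USP1/UAF1 is exposed to compound for 15 min, then Ub-Rho (150nM final) is added and fluorescence is read over time.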

[20] = measured here: cell count channel max response
[21] = measured here: lipid channel max response

C[C@H](N)Cc1c[nH]c2ccc(O)cc12
inactive: outcome [1] | Potency [2] | outcome [3] | Potency [4] > 46 µM | outcome [5] | Potency [6] | outcome [7] | Potency [8] | outcome [9] | outcome [10] | outcome [11] | outcome [12] | activity change, negative = inhibition ([13]; at 57.5 µM (top of the series)) 0.648% | Potency [14] | Potency [15] | Potency [16]
23.2%: max response [13, 21]
20.6%: max response [13, 20]

CC[C@H](C)[C@H](NC(=O)[C@H](CCCN=C(N)N)NC(=O)[C@H](CCCN=C(N)N)NC(=O)[C@H](CC(C)C)NC(=O)[C@H](Cc1ccccc1)NC(=O)CNC(=O)CNC(=O)[C@@H](N)Cc1ccc(O)cc1)C(=O)N[C@@H](CCCN=C(N)N)C(=O)N1CCC[C@H]1C(=O)N[C@@H](CCCCN)C(=O)N[C@@H](CC(C)C)C(=O)N[C@@H](CCCCN)C(=O)O
inactive: activity change, negative = inhibition [15] 3.59% [at 6.83 µM] | activity change, negative = inhibition [16] -25.4% [at 3.88 µM]

C[C@H](NC(=O)[C@@H](N)Cc1ccc(O)cc1)C(=O)N[C@@H](Cc1ccccc1)C(=O)NCC(=O)N[C@@H](Cc1ccc(O)cc1)C(=O)N1CCC[C@H]1C(=O)N[C@@H](CO)C(N)=O
inactive: activity change, negative = inhibition [15] 8.07% [at 6.83 µM] | activity change, negative = inhibition [16] -16.9% [at 3.88 µM]

CC(C)C[C@H](NC(=O)[C@H](Cc1ccccc1)NC(=O)CNC(=O)[C@H](CS)N(C(=O)[C@@H](N)Cc1ccc(O)cc1)C(C)(C)C)C(=O)N([C@H](C(=O)O)[C@H](C)O)C(C)(C)C (HELM PEPTIDE1{Y.[CC(C)(C)N([C@@H](CS)C(=O)[*:2])[*:1]].G.F.L.[C[C@H](O)[C@@H](C(=O)O)N(C(C)(C)C)[*:1]]}$$$$V2.0)
inactive: activity change, negative = inhibition [15] 12.2% [at 6.83 µM] | activity change, negative = inhibition [16] -10.6% [at 3.88 µM]

CCCCC/C=C\C[C@@H](/C=C/C=C\C/C=C\CCCC(=O)O)OO
inactive: activity change, negative = inhibition [15] 11.4% [at 0.59 µM] | activity change, negative = inhibition [16] -39.3% [at 0.478 µM]

C[C@]12CC[C@H]3[C@@H](C[C@H](F)C4=CC(=O)CC[C@@]43C)[C@@H]1CC[C@@H]2O
inactive: Potency [15] | Potency [16]

C=CCN1CC[C@@]23c4c5ccc(O)c4O[C@H]2/C(=N\N=C2/CC[C@@]4(O)[C@H]6Cc7ccc(O)c8c7[C@@]4(CCN6CC=C)[C@@H]2O8)CC[C@]3(O)[C@@H]1C5
10.9%: max response [13, 20]
inactive: outcome [1] | Potency [2] | Potency [17] > 46 µM | Potency [4] > 46 µM | outcome [5] | outcome [7] | Potency [8] | outcome [9] | outcome [10] | outcome [18] | outcome [11] | outcome [12] | activity change, negative = inhibition ([13]; at 57.5 µM (top of the series)) 1.28% | Potency [19] | Potency [14] | Potency [15] | Potency [16]
11.9%: max response [13, 21]

CCCC[C@H]1C(=O)O[C@H](C)[C@H](NC(=O)c2cccc(NC=O)c2OC)C(=O)O[C@@H](C)[C@@H]1OC(=O)CC(C)C
inactive: Potency [15] | Potency [16]

H-YPFVEPI-OH
inactive: activity change, negative = inhibition [15] -10.5% [at 6.83 µM] | activity change, negative = inhibition [16] -11.8% [at 3.88 µM]

c1cncc(C2=NCCC2)c1
inactive: outcome [1] | outcome [3] | Potency [17] > 20.6 µM | Potency [4] > 20.6 µM | outcome [5] | Potency [6] | activity change, negative = inhibition ([13]; at 25.7 µM (top of the series)) -0.221% | Potency [19] | Potency [15] | Potency [16]
-18.1%: max response [13, 20] | max response [13, 21]

COc1ccc2[nH]cc(CCNCc3ccc(Br)cc3)c2c1
inactive: Potency [15] | Potency [16]

CCc1cccc(CC)c1NC1=NCCN1
inactive: Potency [15] | Potency [16]
